Test [1] can be described thus: qHTS assay to identify small molecule antagonists of the retinoid acid receptor (RAR) signaling pathway - cell viability counter screen (AID 1159551). Note: nearly all actives have a fitted effect of over 35% in size. Note: potency is the fitted concentration of half-maximal effect. The method in brief:
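Luminescent ATP quantitation (CellTiter-Glo) gave cell viability in C3RL4 cells exposed to test chemicals for 6 h at 37 C alongside 1 uM final retinol.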
(In general: Quantitative high-throughput screening tests each substance at several concentrations.)

Test [2] in a line: qHTS assay to identify small molecule antagonists of the estrogen related receptor (ERR) signaling pathway from Tox21 library - cell viability counter screen (AID 1224834). Note: nearly all actives have a fitted effect of over 30% in size. Note: potency is the fitted concentration of half-maximal effect. Summed up:
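Fluorescence from CellTiter-Fluor gives the viability read-out, taken 30 min after reagent addition. Before that, ERR cells seeded 6 h earlier were incubated with compounds for 17.5 h at 37 C.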

The target of test [3] is Luciferin 4-monooxygenase (Photinus pyralis) (UniProt P08659). As to the kind of experiment: qHTS assay to identify small molecule inhibitors of firefly luciferase (AID 1224835). Note: nearly all actives have a fitted effect of over 25% in size. Note: potency is the fitted concentration of half-maximal effect. Summed up:
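Quantitative HTS format; KM concentrations of both substrates. Purified P. pyralis FLuc activity quantified from luminescence images.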

Test [4] in a line: qHTS assay to identify small molecule agonists of the constitutive androstane receptor (CAR) signaling pathway - cell viability counter screen (AID 1224836). Note: nearly all actives have a fitted effect of over 45% in size. Note: potency is the fitted concentration of half-maximal effect. Summed up: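 Double-stable HepG2 hepatoma cells (hCAR plus CYP2B6-2.2kb) are treated for 23 h at 37 C with test compounds in 15-point concentration series. PK11195 at 0.75 uM final is co-added. Cell viability is quantified by CellTiter-Fluor.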

Test [5] in a line: qHTS assay to identify small molecule antagonists of the constitutive androstane receptor (CAR) signaling pathway - cell viability counter screen (AID 1224837). Note: nearly all actives have a fitted effect of over 45% in size. Note: potency is the fitted concentration of half-maximal effect. Summed up: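 HepG2-CYP2B6-hCAR cells, 2500/well, 4 hr pre-incubation; compound titration, 15 conc.; CITCO 50 nM final; 23 hr, 37 C/5% CO2; CellTiter-Fluor, fluorescence intensity.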
The target of test [6] is Nuclear receptor subfamily 1 group I member 3 (Homo sapiens) (UniProt Q14994). The test is described as follows: qHTS assay to identify small molecule antagonists of the constitutive androstane receptor (CAR) signaling pathway (AID 1224838).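 Note: HepG2 cells stably expressing hCAR with CYP2B6 luciferase reporter stimulated by CITCO; nearly all actives have a fitted effect of over 40% in size.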 Note: potency is the fitted concentration of half-maximal effect. Summed up: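 HepG2-CYP2B6-hCAR cells; 4 h pre-incubation; cpd (15 conc) + CITCO 50 nM final; 24 h, 37 C/5% CO2; ONE-Glo, luminescence.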
Chain of Nuclear receptor subfamily 1 group I member 3 (Homo sapiens) (Q14994 whole entry, looked up): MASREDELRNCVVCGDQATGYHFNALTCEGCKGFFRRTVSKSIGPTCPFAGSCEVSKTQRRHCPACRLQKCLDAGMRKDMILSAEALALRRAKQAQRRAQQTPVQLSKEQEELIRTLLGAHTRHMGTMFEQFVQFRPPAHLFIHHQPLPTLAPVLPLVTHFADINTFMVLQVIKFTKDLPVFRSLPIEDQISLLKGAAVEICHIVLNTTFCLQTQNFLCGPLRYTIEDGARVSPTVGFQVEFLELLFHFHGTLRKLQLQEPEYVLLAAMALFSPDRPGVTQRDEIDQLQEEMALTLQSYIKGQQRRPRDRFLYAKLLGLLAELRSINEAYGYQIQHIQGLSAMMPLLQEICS

Test [7] shares this target. The test is described as follows: qHTS assay to identify small molecule agonists of the constitutive androstane receptor (CAR) signaling pathway (AID 1224839).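 Note: HepG2 cells stably carrying human CAR and a CYP2B6 luciferase reporter; series mostly up to about 92 µM; nearly all actives have a fitted effect of over 15% in size.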 The method in brief: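 Readout: firefly luciferase luminescence via ONE-Glo. System: HepG2 double-stable for hCAR and CYP2B6-2.2kb. Conditions: 15-point compound titration, PK11195 at 0.75 uM final, 24 h incubation.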

Test [8] can be described thus: qHTS assay to identify small molecule antagonists of the estrogen related receptor signaling pathway with the pleiotropic PPARgamma coactivator (PGC) from Tox21 10K library - cell viability counter screen (AID 1224840; active = well fitted cell-killing curve with a large enough effect in the repeat runs, not every such curve was filed as active; note: nearly all actives have a fitted effect of over 40% in size; note: potency is the fitted concentration of half-maximal effect). The method in brief:
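PGC/ERR cells, 2,000/well; 6 h pre-incubation 37 C/5% CO2; cpd in DMSO via pin tool; 17.5 h 37 C; CellTiter-Fluor, 30 min; fluorescence.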

Test [9] can be described thus: qHTS assay to identify small molecule agonists of the estrogen related receptor signaling pathway with the pleiotropic PPARgamma coactivator (PGC) from Tox21 10K library (AID 1224842). Note: nearly all actives have a fitted effect of over 15% in size. Summed up: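 PGC/ERR reporter cells (NTP line) were seeded 2,000 per well, rested 6 h at 37 C/5% CO2, then pin-dosed with compounds in DMSO for 18 h at 37 C; luciferase read by One-Glo luminescence after 30 min at room temperature.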

Test [10] is described as follows: qHTS assay to identify small molecule agonists of the hypoxia (HIF-1) signaling pathway - cell viability counter screen (AID 1224844; calls by dose curve; note: nearly all actives have a fitted effect of over 50% in size; note: potency is the fitted concentration of half-maximal effect). Summed up: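 ME-180 HRE-bla cells, 2,000/well, 0.5% dialyzed FBS; 5 hr settle, 17 hr compound at 37C/5% CO2; CCF4-AM reporter read first, then CellTiter-Glo luminescence after 30 min RT.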
A short description of test [11]: qHTS assay to identify small molecule agonists of the retinoic acid receptor (RAR) signaling pathway (AID 1159553). The method in brief:
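Luminescence from a RARE-driven luciferase reporter in C3RL4 cells served as the read-out, measured after 30 min with detection reagent at room temperature. Compounds in DMSO were applied for 6 hr at 37 C following overnight seeding.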

The target of test [12] is Thyrotropin receptor (Homo sapiens) (UniProt P16473). As to the kind of experiment: qHTS assay to identify small molecule agonists of the thyroid stimulating hormone receptor (TSHR) signaling pathway (AID 1224843; calls by dose curve; note: nearly all actives have a fitted effect of over 45% in size; note: potency is the fitted concentration of half-maximal effect). Summed up: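 Cell line HEK293 with TSHR; density 800/well. Exposure 30 min RT. Readout HTRF cAMP (cAMP-d2/anti-cAMP-cryptate), 1 h RT before reading.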
Chain of Thyrotropin receptor (Homo sapiens) (P16473 whole entry, looked up): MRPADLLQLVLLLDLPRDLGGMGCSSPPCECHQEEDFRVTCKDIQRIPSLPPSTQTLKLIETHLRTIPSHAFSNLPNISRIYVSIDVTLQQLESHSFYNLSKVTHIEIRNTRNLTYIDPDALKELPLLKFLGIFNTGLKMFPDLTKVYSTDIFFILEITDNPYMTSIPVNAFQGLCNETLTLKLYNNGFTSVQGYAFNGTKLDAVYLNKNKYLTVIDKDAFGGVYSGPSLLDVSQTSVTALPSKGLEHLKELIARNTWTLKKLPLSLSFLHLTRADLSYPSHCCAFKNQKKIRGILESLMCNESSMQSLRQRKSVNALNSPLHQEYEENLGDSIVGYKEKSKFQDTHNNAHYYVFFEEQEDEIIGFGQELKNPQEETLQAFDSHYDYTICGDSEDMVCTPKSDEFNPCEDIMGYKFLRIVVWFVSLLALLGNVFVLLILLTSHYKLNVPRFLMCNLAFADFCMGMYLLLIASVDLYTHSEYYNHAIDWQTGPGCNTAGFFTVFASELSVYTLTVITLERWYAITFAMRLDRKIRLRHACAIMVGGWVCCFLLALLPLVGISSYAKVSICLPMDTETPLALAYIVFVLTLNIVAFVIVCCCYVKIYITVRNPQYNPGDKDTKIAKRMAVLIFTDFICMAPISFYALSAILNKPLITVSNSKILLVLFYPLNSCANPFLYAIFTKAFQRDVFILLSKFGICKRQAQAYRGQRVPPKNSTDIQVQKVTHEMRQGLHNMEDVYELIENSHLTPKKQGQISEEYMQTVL
A short description of test [13]: qHTS assay to identify small molecule antagonists of the estrogen related receptor (ERR) signaling pathway - cell viability counter screen (AID 1224818).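 Note: series mostly up to about 46 µM; viability measured after 17.5 h of compound exposure.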 The method in brief: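 Multiplexed counter screen to separate cytotoxic compounds from true ERR modulators. ERR cells received DMSO-dissolved compounds after a 6 h pre-incubation, were exposed 17.5 h at 37 C, then assayed with CellTiter-Fluor fluorescence.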

The nature of test [14]: qHTS assay to identify small molecule antagonists of the estrogen related receptor signaling pathway with the pleiotropic PPARgamma coactivator (PGC) cell viability counter screen (AID 1224822; note: series mostly up to about 46 µM). Summed up:
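Cells: PGC/ERR, 2,000/well, 1536-well format. Pre-incubation 6 h, 37 C/5% CO2. Compound exposure 17.5 h, 37 C. Detection: CellTiter-Fluor, 30 min, fluorescence.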

A short description of test [15]: qHTS assay to identify small molecule antagonists of the estrogen related receptor signaling pathway with the pleiotropic PPARgamma coactivator (PGC) from Tox21 10K library (AID 1224841; call rule not given here; note: potency is the fitted concentration of half-maximal effect; actives are mostly falling curves and most rising ones were filed inactive; nearly all actives have a fitted effect of over 50% in size). Summed up:
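PGC/ERR cell line, 2,000 cells/well; 6 h pre-incubation 37 C/5% CO2; compounds (DMSO) pinned in; 18 h, 37 C; One-Glo, 30 min RT; luminescence.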

Records with an inconclusive call do not appear. Unmarked numbers belong to inactive results. Calls of active or inactive are those of the source. Unless noted, calls come from the whole dose curve; as a rule, active = well fitted curve in the direction sought with a large enough effect in the repeat runs; inconclusive = weak or mixed curves; inactive = no such curve, though single readings can be large; an effect the other way counts as inactive or inconclusive.

Chain of Luciferin 4-monooxygenase (Photinus pyralis) (P08659 whole entry, looked up): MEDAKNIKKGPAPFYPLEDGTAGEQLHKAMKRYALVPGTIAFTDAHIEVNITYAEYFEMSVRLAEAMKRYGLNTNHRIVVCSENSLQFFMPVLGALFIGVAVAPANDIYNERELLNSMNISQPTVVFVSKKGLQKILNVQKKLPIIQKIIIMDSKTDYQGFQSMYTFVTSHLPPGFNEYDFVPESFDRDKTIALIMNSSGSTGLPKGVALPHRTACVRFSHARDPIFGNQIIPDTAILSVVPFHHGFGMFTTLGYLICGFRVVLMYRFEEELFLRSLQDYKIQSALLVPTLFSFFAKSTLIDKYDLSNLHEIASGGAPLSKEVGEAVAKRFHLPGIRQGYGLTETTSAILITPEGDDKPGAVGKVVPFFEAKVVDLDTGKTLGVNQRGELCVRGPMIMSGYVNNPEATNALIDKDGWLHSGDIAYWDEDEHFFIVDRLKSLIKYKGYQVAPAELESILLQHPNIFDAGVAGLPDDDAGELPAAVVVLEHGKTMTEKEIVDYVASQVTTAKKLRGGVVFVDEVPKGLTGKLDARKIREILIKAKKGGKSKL

Take `CCC(C)Nc1ccc(NC(C)CC)cc1` (configuration not stated): the Potency in [1] is 39.3 µM (active); in test [2], 19.7 µM (active); in test [3], 40.7 µM (active); in test [4] it was 19.7 µM (active); in [5], 31.2 µM (active); in test [6], 27.8 µM (active). For the same compound, the values for the Potency in test [8] and in test [10] were 15.7 µM (active) and 12.5 µM (active), respectively. The Potency entry in [7] and in [9] was “inactive” throughout.
`O=C(Oc1ccccc1)c1ccccc1C(=O)Oc1ccccc1`: the Potency result in test [1], in [11], in test [3], in [4], in [5] and in [6] was “inactive” in each case. In addition, the Potency result in test [7] and in [10] was “inactive” in each case.
Regarding `Nc1ccc(N)c2ccccc12`, the Potency in [1] was 68.5 µM (active); in test [2], 30.6 µM (active); in test [4], 30.6 µM (active); in test [5] it was 30.6 µM (active); in [8], 54.4 µM (active); in [10], 24.5 µM (active). In addition, the Potency result in [3], in test [7], in test [9] and in [12] was “inactive” throughout.
As for `CC(C)C(C)(C)C(C)(C)C(C)(C)S`, the Potency entry in test [1], in [13], in test [14], in test [2], in test [3] and in [4] was “inactive” throughout. Besides, the Potency entry in test [5], in test [8] and in [12] was “inactive” throughout.
Take `CCCCCCC[N+](CC)(CC)CCCCc1ccc(Cl)cc1`: the Potency entry in test [1], in [11], in test [3], in [4], in test [5] and in test [6] was “inactive” each time. The Potency entry in test [8], in test [12] and in test [10] was “inactive” throughout. Besides, the Potency in test [2] is 23.7 µM (active).
Turning to `COC(=O)c1cc(Cl)ccc1OC`, the Potency result in [1], in test [2], in [3], in test [4], in [5] and in [6] was “inactive” in each case. Further, the Potency result in [7], in test [8], in [12] and in [10] was “inactive” throughout.
Regarding `CCOc1ccc2nc3cc(N)ccc3c(N)c2c1`, the Potency entry in [1], in test [11], in test [3], in [4], in test [5] and in test [7] was “inactive” in each case. Besides, the Potency entry in [12] was “inactive”. For the same compound, the Potency in test [6] is 2.66 µM (active).
As to `O=S1(=O)CC(Cl)(Cl)C(Cl)(Cl)C1`, the Potency in test [1] is 15.4 µM (active); in test [2], 15.4 µM (active); in test [4] it was 12.2 µM (active); in [5], 8.63 µM (active); in [8] it was 9.69 µM (active); in test [15], 13.7 µM (active). Further, the Potency in [12] is 4.86 µM (active); in [10] it was 3.89 µM (active). Further, the Potency result in test [3] and in test [9] was “inactive” throughout.
As to `Cc1cccc(CN2CCN(C(c3ccccc3)c3ccc(Cl)cc3)CC2)c1` (configuration not stated), the Potency entry in test [1], in test [2], in test [3], in test [4], in test [5] and in test [7] was “inactive” in each case. The Potency result in test [8] is “inactive”.

The record behind these values is PubChem BioAssay (Tox21).
